Screens from PubChem BioAssay.
Rows were chosen to be rich in hits. Some 1.8% of all compounds tested hit in one or more screens of this group.
PAD4 inh – inhibitors of human PAD4 | AID 485272 | recombinant PAD4, RCA probe fluorescence polarization | inhibition, % at 6.36 µM | 0.41% of 330,000 active;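 active = percent inhibition above a cutoff equal to the mean of all tested compounds plus 3 SD, cut at about 15% in these data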;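 also: 0% = PAD4 with RCA probe and DMSO and 100% = probe without PAD4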
LYPLA1 inh – blocks human lysophospholipase 1, a PME1 counter-screen | inhibition, % at 5.9 µM | recombinant LYPLA1, FP-Rh probe fluorescence polarization | 0.16% of 320,000 active;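 active = inhibition above the mean of all tested compounds plus 3 SD, set per campaign, cut at about 14% in these data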;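 also: inhibitors block serine hydrolase probe labeling of LYPLA1 so polarization falls; 0% = enzyme with DMSO and 100% = wells lacking LYPLA1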
Target sequence (O75608 whole entry, looked up): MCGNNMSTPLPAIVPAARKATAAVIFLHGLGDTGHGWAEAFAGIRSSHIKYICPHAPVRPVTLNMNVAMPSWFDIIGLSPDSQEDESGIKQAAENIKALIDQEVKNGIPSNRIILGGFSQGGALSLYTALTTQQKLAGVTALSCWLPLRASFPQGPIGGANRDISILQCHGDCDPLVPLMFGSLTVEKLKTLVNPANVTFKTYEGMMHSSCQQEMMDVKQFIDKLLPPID
LYPLA2 counter – blocks human lysophospholipase 2, a PME1 counter-screen | recombinant LYPLA2, FP-Rh probe fluorescence polarization | inhibition, % at 5.9 µM | 0.38% of 320,000 active | AID 2177;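 active = inhibition above the screen-wide mean plus 3 SD, limit set per campaign, cut at about 26% in these data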;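 also: 0% = LYPLA2 with DMSO and 100% = wells lacking LYPLA2 enzyme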
GSTO1 inh – GSTO1 inhibition, counter-screen for RBBP9 inhibitors; P78417; recombinant GSTO1, activity-based probe fluorescence polarization; inhibition, % at 5.96 µM; 1.1% of 300,000 active; AID 1974;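 active = inhibition above the campaign mean inhibition plus 3 SD, cut at about 35% in these data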;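 also: 0% = GSTO1-1 with DMSO and 100% = wells lacking GSTO1-1 enzyme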
PME-1 inh – blocks human protein phosphatase methylesterase 1; 0.53% of 320,000 active; Q9Y570; AID 2130; recombinant PME-1, FP-Rh probe fluorescence polarization; inhibition, % at 5.9 µM;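 active = inhibition above the campaign mean of all compounds plus 3 SD, cut at about 26% in these data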;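 also: competitive labeling of PME-1 active site by serine hydrolase directed probe; 0% = PME-1 with DMSO and 100% = wells lacking PME-1 enzyme; inhibitors block probe labeling so polarization falls and inhibition rises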
Target sequence (Q9Y570 whole entry, looked up): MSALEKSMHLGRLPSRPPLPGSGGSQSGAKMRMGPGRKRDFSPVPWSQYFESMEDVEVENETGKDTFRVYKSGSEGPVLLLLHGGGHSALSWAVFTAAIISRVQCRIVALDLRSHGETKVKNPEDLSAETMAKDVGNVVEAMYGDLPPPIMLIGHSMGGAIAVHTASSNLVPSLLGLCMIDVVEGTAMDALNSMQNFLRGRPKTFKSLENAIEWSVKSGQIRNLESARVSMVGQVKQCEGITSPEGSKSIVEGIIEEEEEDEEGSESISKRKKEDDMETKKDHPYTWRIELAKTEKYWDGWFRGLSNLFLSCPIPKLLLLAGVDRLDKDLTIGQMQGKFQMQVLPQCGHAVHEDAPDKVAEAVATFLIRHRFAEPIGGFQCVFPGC
Fam108B counter – blocks mouse Fam108B hydrolase in RBBP9 counter-screen; 0.33% of 300,000 active; recombinant Fam108B, FP-Rh probe fluorescence polarization; inhibition, % at 9.51 µM;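 active = inhibition above the screen mean inhibition plus 3 SD, computed separately per campaign, cut at about 18% in these data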;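 also: inhibitors lower polarization as less probe binds the enzyme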
Numbers without * were called inactive; . = not tested or not shown.

SMILES | PAD4 inh | LYPLA1 inh | LYPLA2 counter | GSTO1 inh | PME-1 inh | Fam108B counter
Cc1ccc(NC(=O)CSc2nc3ncc(Br)cc3[nH]2)cc1C | 0.3 | -1.3 | 0.0 | 35.7* | 0.7 | -10.1
N#CCSc1nc2c(cc1C#N)CCCCCC2 | 0.9 | 0.3 | -4.9 | 1.9 | 44.1* | -1.8
O=C(Nc1ccc(F)cc1)C1CCC(CNc2c(N3CCCCC3)c(=O)c2=O)CC1 (stereo not drawn) | 2.4 | 3.6 | 2.3 | 15.1 | 0.9 | 3.8
COc1cc(/C=C/c2ccc3cccc(O)c3n2)ccc1O | -5.1 | 6.1 | 8.8 | 17.7 | 33.9* | 13.7
O=c1[nH]c2ccc(S(=O)(=O)N3CCN(Cc4ccccc4)CC3)cc2[nH]c1=O | -3.4 | -0.9 | -0.1 | 34.9* | 1.0 | 1.1
O=C1c2c(O)ccc(O)c2C(=O)c2c(NCCNCCO)ccc(NCCNCCO)c21 | -2.8 | 2.2 | 4.1 | 4.5 | 1.9 | 6.1
CCOC(=O)C1CCN(C(=O)CN(c2ccc3c(c2)OCCO3)S(C)(=O)=O)CC1 | 4.5 | 1.9 | -1.0 | 3.0 | -1.1 | 3.1
CN(C)C=Nc1ccccc1C1C=NNC1=O (stereo not drawn) | -9.3 | -2.8 | -2.0 | 0.9 | 28.2* | 1.0
Cc1ccc(N=Cc2cc3c(cc2[N+](=O)[O-])OCO3)cc1[N+](=O)[O-] | -12.0 | -4.4 | -4.7 | 36.4* | 7.5 | 7.6
COc1ccc(CNc2oc(COc3ccccc3Cl)nc2C#N)cc1 | -3.6 | -5.2 | 1.4 | 35.3* | 8.5 | -3.1
CCn1cc(C(=O)NCCCN2CCCC(C)C2)c(=O)c2cc(S(=O)(=O)N(C)C3CCCCC3)ccc21 (stereo not drawn) | -1.9 | -2.1 | -3.9 | -1.8 | 52.2* | -6.8
ClCC1=Nc2cccc3cccc(c23)N1 | 2.0 | 0.7 | -2.1 | 55.1* | 0.6 | 3.8
COC1=C(Nc2ccc(O)cc2)C(=O)c2ccccc2C1=O | -10.5 | 5.2 | 6.2 | 33.9 | 11.8 | 6.4
CCOc1ccc2nc(SCC(=O)Nc3ccc4c(c3)OCCO4)[nH]c2c1 | -1.6 | -0.7 | 2.3 | 3.8 | 27.4* | 2.7
O=c1cc(N=Nc2ccc(Cl)cc2)[nH]c(=O)[nH]1 | 1.3 | 0.9 | -0.9 | 47.3* | 1.6 | -0.3
O=C(NCCO)Nc1ccc2nsnc2c1 | 1.2 | 8.2 | 5.0 | 2.5 | 5.0 | -0.2
O=C(Nc1cccc(-n2cnnn2)c1)c1ccc(C(F)(F)F)cc1 | 1.3 | -5.2 | -5.1 | . | -6.8 | .
CC(C)c1ccc(NS(=O)(=O)c2ccc(-n3cccn3)cc2)cc1 | 1.1 | -1.9 | 2.2 | 35.3* | -1.8 | -7.2
COc1ccc(/C=C/C(=O)c2ccc(OC)cc2OC)c(OC)c1 | -2.0 | -0.2 | -3.2 | -18.5 | -8.9 | -5.5
COCCNS(=O)(=O)c1ccc(Cl)c(C(=O)NC2CCN(Cc3ccccc3)CC2)c1 | 0.9 | 5.6 | 9.9 | 2.0 | 1.7 | 2.3
COc1ccc(-n2c(C)cc(C(=O)COc3ccc(C)nc3[N+](=O)[O-])c2C)cc1 | -0.8 | 5.3 | 26.4* | 3.5 | -3.1 | 4.8
O=C1CCC([N+](=O)[O-])C(c2ccc(C(F)(F)F)cc2)N1 (stereo not drawn) | 0.3 | 0.2 | 2.0 | -0.3 | -2.2 | -4.3
O=C(c1cc2ncc(Br)cn2n1)N1CCOCC1 | -1.0 | -3.5 | -5.7 | 6.5 | -2.3 | 1.4
Cc1oc2cc(O)ccc2c(=O)c1Oc1ccc2ccccc2c1 | 2.0 | -1.6 | 1.5 | 36.8* | -6.3 | 0.5
NS(=O)(=O)c1cccc(NC(=O)COC(=O)CCC(=O)c2cccs2)c1 | -2.3 | . | . | . | . | .
SMILES | PAD4 inh | LYPLA1 inh | LYPLA2 counter | GSTO1 inh | PME-1 inh | Fam108B counter
CCc1nnc(NC(=O)CSc2nc(C)c3c(c2C#N)CCCC3)s1 | -0.5 | -0.2 | 3.0 | 14.1 | 33.5* | 4.9
Cc1ccc(NC(=O)c2ccc3c(=O)n4c(nc3c2)CCCCC4)nc1 | 1.4 | -1.2 | 0.9 | 9.3 | -3.2 | 2.2
C/C(COc1ccccc1)=N\NC(=O)c1nnn(-c2nonc2N)c1CSc1ccccc1 | -1.1 | 2.5 | 9.7 | 9.5 | -1.9 | -4.4
Oc1ccc(/C=C/c2ccc3ccccc3n2)cc1 | 4.2 | 6.1 | 0.8 | -3.1 | 28.1* | 6.1
Cc1ccc(NC(=O)CCC(=O)NNC(=O)COc2ccccc2)c(C)c1 | -1.3 | -4.4 | -1.7 | -5.6 | 0.6 | -2.7
O=C(c1ccco1)[C@@H]1[C@@H]2C(=O)N(c3ccccc3)C(=O)[C@@H]2C2c3ccccc3C=CN21 (stereo partly drawn) | -0.8 | 3.5 | 3.7 | 36.7* | 3.0 | 6.6
O=C(N=Nc1c(O)n(Cc2ccccc2)c2ccccc12)c1ccc(O)cc1 | -3.1 | -6.7 | 3.0 | 2.9 | 2.5 | 0.5
CC(C)c1onc(C(=O)N2CCOCC2)c1[N+](=O)[O-] | -2.5 | -1.4 | -3.2 | 10.6 | 0.9 | -0.3
O=C1C=C(Nc2ccc(O)cc2)C(=O)c2ccccc21 | -14.5 | 4.0 | 11.7 | 38.5* | 14.0 | 8.0
CCC(C)[C@@H]1NC(=O)N(CCCN2CCCC2=O)C1=O (stereo partly drawn) | -1.2 | -2.6 | -5.9 | -4.3 | -2.0 | 0.2
N#C/C(=N\Nc1ccc(Cl)c(Cl)c1)C(=O)C1CC1 | 2.2 | 10.9 | 12.2 | -11.5 | 34.3* | 7.8
CCC(=O)NC(Nc1c(C)n(C)n(-c2ccccc2)c1=O)C(Cl)(Cl)Cl (stereo not drawn) | 4.8 | 1.9 | 5.3 | 5.2 | 1.3 | -4.3
CCOc1cc(-c2cc(-c3ccc(N)cc3)nc(N)c2C#N)ccc1O | -2.3 | 2.1 | -5.5 | -21.9 | 41.1* | 13.8
CCOC(=O)N1CCC(n2c(SCC(=O)NCCc3ccc(S(N)(=O)=O)cc3)nc3ccccc3c2=O)CC1 | 6.8 | 2.7 | 2.9 | 3.2 | 0.9 | 4.1
COc1ccc(C(C)NC(=O)c2ccncc2)cc1 (stereo not drawn) | -0.6 | -2.7 | -1.8 | 6.5 | -1.1 | 2.8
COC(=O)c1cc(C)cc(=O)o1 | 1.6 | -1.0 | 3.9 | -2.0 | 2.1 | 0.0
CCOc1ccc(CN(C)C(=O)[C@H](C)NC(=O)c2ccco2)cc1OC | -3.7 | 0.7 | 0.4 | 6.8 | -2.4 | 1.8
Cc1ccc(Cl)cc1N1CCN(C(=O)CNC(=O)c2ccc(Br)o2)CC1 | -1.6 | -1.5 | 0.1 | . | -2.0 | .
C/C(=N\NC(=O)c1ccc(Br)cc1)C1C(=O)c2ccccc2C1=O | -1.9 | 18.2* | 1.5 | -7.9 | 9.9 | 15.8
CCOC(=O)c1ccc(NC(=O)Cn2ncc(Cl)c(Cl)c2=O)cc1 | -6.4 | -13.0 | -12.8 | 4.0 | -11.4 | -6.5
Cc1cc(-n2c(C)cc(C(=O)CCl)c2C)no1 | 2.8 | 2.7 | -0.8 | 82.9* | -4.0 | -1.3
CN1CCc2c(sc3nc(NN)n(Cc4ccccc4)c(=O)c23)C1 | -4.8 | 1.0 | -8.5 | 15.3 | -5.6 | 4.2
Cc1nn(C)cc1CN(C)C(=O)c1nn2c(c1Cl)NC(c1cccs1)CC2C(F)(F)F (stereo not drawn) | -4.3 | -1.1 | 0.0 | 0.2 | -1.2 | 4.7
CC(=O)n1cc(N(C(=O)CCl)c2ccc([N+](=O)[O-])cc2)c2ccccc21 | 19.5* | 2.0 | 0.3 | 75.4* | 4.7 | 1.8
CCOC(=O)NC1(NC(C)C)Oc2ccccc2O1 | -2.2 | 2.4 | -3.3 | 37.1* | -0.4 | 2.2
O=C(O)/C=C/C(=O)Nc1ccc2c(c1)C(=O)c1ccccc1C2=O | -3.7 | 4.6 | 5.5 | 37.4* | 10.8 | 10.1
